Our source for the growth inhibition values is PubChem BioAssay.

Calls of active or inactive are those of the source. How the calls were made is not given here.

The nature of the experiment: inhibition of 3D7 malaria parasite growth – strain 3D7 (AID 2306).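 Further: 0% = DMSO wells and 100% = chloroquine plus artemisinin control wells.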 Conditions: P. falciparum 3D7 erythrocytic growth, LDH absorbance, 72 h; at 2 µM; active compounds read high.
Regarding `CN(Cc1ccncc1)C(Cc1ccccc1)C1CCN(Cc2ccc(O)c(Cl)c2)CC1` (stereo unspecified), the growth inhibition is 96% (active).

As for `Clc1ccccc1CN1CCC(NCc2cccc(-n3ccnc3)c2)CC1`, the growth inhibition was 101% (active). The same measure for `CCN1CCC(N(Cc2ccc(-c3ccc(C(F)(F)F)cc3)cc2)C(=O)Cn2c(CCc3cccc(F)c3F)cc(=O)c3cn(C)nc32)CC1`: 95% (active). With `CC[C@H]1CN2CCc3cc(OC)c(OC)cc3[C@@H]2C[C@@H]1CC1=NCCc2c1[nH]c1ccc(OCc3ccccc3)cc21` the figure was 101% (active). For the compound `Nc1ncc(-c2ccsc2)c2ccc(-c3cnc[nH]3)cc12`, the growth inhibition is 100% (active). With `Cc1c(C)c2c(c(C)c1O)CC[C@@](C)(C(=O)N1CCC(CCN3CCC(c4c[nH]c5ccccc45)CC3)CC1)O2` the figure was 98% (active).

`Cc1ccc(NC(=O)Nc2ccc(Cl)cc2)cc1-c1cccc(C(=O)Nc2ccc(F)cc2)c1`: the growth inhibition is 96% (active). With `N#Cc1cc([N+](=O)[O-])ccc1-n1nc(C(N)=O)n(Cc2cccc(F)c2)c1=S` the figure was 100% (active); with `Cc1ccccc1C1CCN(C2CCC(NC(=O)c3ccc(-c4cc(C(F)(F)F)nn4C)s3)CC2)CC1` (stereo unspecified), 98% (active); with `CC1(C)N=C(N)N=C(N)N1OCc1cc2ccccc2cc1CON1C(N)=NC(N)=NC1(C)C`, 92% (active). The same measure for `Cc1cc(N[C@@H](CC(C)C)C(=O)NCc2cccs2)nc(NCCc2ccc(F)cc2)n1`: 100% (active); for `O=C(N[C@@H](Cc1ccccc1)[C@H](O)CNC1CCCCC1)c1cc(C2CCCC2)cc(N2CCCC2=O)c1`: 100% (active). The same measure for `O=C(Nc1ccc(Cl)cc1)c1ccc(CN2CCCN(Cc3cccc(O)c3)CC2)cc1`: 100% (active); for `COc1ccc(N2CCN(CCCCNC(=O)c3ccc(NC(=O)c4cc(C(F)(F)F)cc(C(F)(F)F)c4)cc3)CC2)cc1OC`: 101% (active); for `CS(=O)(=O)CCNCc1cc(-c2cc3ncnc(Nc4ccc(OCc5cccc(F)c5)c(Cl)c4)c3s2)cs1`: 99% (active). For the compound `OCC1CCN(Cc2cccc(-c3cccc(-c4nc5ccc(C(F)(F)F)cc5[nH]4)c3)c2)CC1`, the growth inhibition is 102% (active). Regarding `CCN(CCCNc1nc(=S)[nH]c2cc(OC)c(OC)cc12)c1ccccc1`, the growth inhibition was 100% (active). With `Cc1cc(=O)[nH]c(/N=C(/N)NOCc2ccccc2)n1` the figure was 101% (active); with `O=C(Nc1cccc(-c2ccc(-c3nc4ccccc4[nH]3)cc2)c1)Nc1ccc(F)c(F)c1F`, 100% (active); with `CC(C)c1ccc(NS(=O)(=O)c2cccc(C(=O)NC3CCN(CC4CCCCC4)CC3)c2)cc1`, 93% (active). With `CC(C)(C)c1ccc2nc(-c3ccc(/C=C/C(=O)NC4CCN(Cc5ccccc5)CC4)cc3)[nH]c2c1` the figure was 101% (active); with `COc1cccc(C=NNc2cc(C)nc3c(OC)cccc23)c1`, 99% (active). The same measure for `O=C(/C=C/c1ccc(Cl)c(Cl)c1)NCCCCCN1CCCC(CNC(=O)Nc2ccc(Oc3ccccc3)cc2)C1` (stereo unspecified): 99% (active); for `CC(C)CNCc1cccc(-c2cccc(CN(CCN(C)C)C(=O)NCCc3ccccc3)c2)c1`: 99% (active); for `CC(C)(c1ccccc1)c1ccc(O)c(CN2CCOCC2)c1`: 99% (active). Regarding `CC1CCN(C(=O)C(Cc2c[nH]c3ccccc23)NS(=O)(=O)c2ccc(Cl)cc2)CC1` (stereo unspecified), the growth inhibition was 100% (active). The same measure for `O=C1NC(=O)C(c2ccc(Cl)cc2)=C1Nc1cccc(S(=O)(=O)C(F)(F)F)c1`: 99% (active); for `COc1ccc(N2C(=O)c3c(c4ccccc4n3C)C2c2ccccc2O)cc1` (stereo unspecified): 96% (active). With `CCCCC(=O)Nc1nonc1-c1ccc(OCC)c(OCC)c1` the figure was 101% (active); with `CN(C(=O)/C=C/c1c(Cl)cccc1Cl)C1CCN(CCCCCNC(=O)/C=C/c2ccc(Cl)c(Cl)c2)CC1`, 92% (active); with `CCn1c(-c2cc(C)on2)nc2cnc(Oc3ccc(C(=O)N4CC(=O)N(C)C4C(C)(C)C)cc3)cc21` (stereo unspecified), 81% (active). With `COc1cc2nc(N3CCC(CNC(=O)c4ccc(-c5ccc(C(=O)N(C)C)cc5C)cc4)CC3)nc(N3CCN(C)CC3)c2cc1OC` the figure was 88% (active); with `Cc1[nH]c(C)c(-c2csc3ccccc23)c(=O)c1Cl`, 97% (active); with `COc1cc2nc(N3CCN(C(=O)c4cccc(I)c4)CC3)nc(N)c2cc1OC`, 88% (active). For `Cc1cc(NC(=O)c2cccs2)ccc1OC1CCN(Cc2ccc(C#N)cc2)CC1`, the growth inhibition is 94% (active). The same measure for `COc1ccc(NC(=O)c2ccc(-c3nc(-c4cccc(C(F)(F)F)c4)cs3)cc2)cc1N1CCN(C)CC1`: 98% (active).
